Laboratory results as given in PubChem BioAssay (NCI).
This is part of a sample that, as a whole, favours compounds with a hit. Of some 83,000 tested, about 20% had one in any assay.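 Values shown are percent growth following 48 h exposure of cells in 96-well plates to a single concentration of compound; below 10 was considered active.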 Calls of active or inactive are those of the source.

The compounds below were run on SK-MEL-28 melanoma (assay: NCI-60 one-dose screen, 48 h (100 = growth as untreated, 0 = no growth, -100 = all killed)). Settings: 10 µM.
Description: Growth inhibition of the SK-MEL-28 human tumor cell line is measured as a screen for anti-cancer activity. Cells are grown in 96 well plates and exposed to the test compound for 48 hours. Compounds are tested at a single concentration, which is 10^-5 M for most compounds. The reported endpoint is percent growth (GI% or GIPRCNT), where numbers from 0 - 100% represent growth inhibition, and numbers from -100% - 0 represent cell death. For example, a value of 40 represents 60% growth inhibition. A value of 0 means no net growth occurred over the course of the experiment. A value of -40 indicates 40% of cells at the beginning of the experiment died by the end of the experiment. A value of -100 means all cells are dead at the end of the experiment.
NCI-60 Human Tumor Cell Lines Screen was performed using the standard one-dose NCI protocol, which is described in more detail at https://dtp.cancer.gov/discovery_development/nci-60/default.htm.
Compounds with GIPRCNT values below 10 were considered active. Activity score was based on GIPRCNT using the following formula: […]
Score is 0 for GIPRCNT values of 100 or above, 50 for GIPRCNT values of 0, and 100 for GIPRCNT values of -100.
Cc1cccc(N=Cc2ccccc2O)c1C was tested, and the growth was 106% (inactive).
In the case of C[C@]12CCC3c4ccc(O)cc4C[C@@H](CCCCCCCCCS(=O)CCCC(F)(F)C(F)(F)F)C3C1CC[C@@H]2O (stereo not given in full), the growth is reported as 97.1% (inactive).
O=C1/C(=C/c2ccc3c(c2)OCO3)SC(=S)N1C1c2ccccc2Oc2ccccc21 was tested, and the growth was 96.3% (inactive).
CC(=O)Nc1ccc(CC[C@H]2CCC/C=C/[C@@H]3C[C@H](O)C[C@H]3[C@H](O)/C=C/C(=O)O2)cc1 was tested, and the growth was 6.75% (active).
Cc1ccc(C)c(COc2cc(NC(=O)c3ccc4c(c3)OCO4)ccc2N(C)S(C)(=O)=O)c1 was tested, and the growth was 64.6% (inactive).
In the case of NC1=CC(=O)C(=O)c2cccnc21, the growth is reported as 83.7% (inactive).
O=C(O)c1ccc(-n2cc(CNc3ccc(Oc4ccccc4)cc3)c(-c3ccccc3)n2)cc1 was tested, and the growth was 86.8% (inactive).
In the case of Fc1ccc2[nH]cc(-c3nc(-c4ccsc4)cs3)c2c1, the growth is reported as 108% (inactive).
In the case of NC(=O)c1cccc(-n2ccc3cc(NC(=O)Nc4ccc(Cl)c(C(F)(F)F)c4)ccc32)n1, the growth is reported as 79.4% (inactive).
With CNC(=O)c1cc(Oc2ccc3c(c2)sc2nc(-c4ccc(N)cc4)cn23)ccn1 the growth was 66.1% (inactive).
For CC[C@H]1OC(=O)[C@H](C)[C@@H](O[C@H]2C[C@@](C)(OC)[C@@H](O)[C@H](C)O2)[C@H](C)[C@@H](O[C@@H]2O[C@H](C)C[C@H](N(C)C)[C@H]2O)[C@](C)(OC)C/C(C)=C2/O[C@@]1(C)C=C2C, the growth was -57.1% (active).
C=C(C)[C@@H]1CC[C@]2(COCCC#N)CC[C@]3(C)[C@H](CC[C@@H]4[C@@]5(C)Cc6c([nH]c7ccccc67)C(C)(C)[C@@H]5CC[C@]43C)[C@@H]12 was tested, and the growth was 100% (inactive).
In the case of COc1cc(-c2nn(-c3cccc(NC(=O)CCNc4ccc(N5CCOCC5)cc4)c3)cc2-c2ccncc2)ccc1Cl, the growth is reported as 31.6% (inactive).
In the case of COc1ccc(C(=O)CC(CC(=O)c2ccc(OC)cc2)c2c(C)nn(-c3ccccc3)c2Cl)cc1, the growth is reported as 105% (inactive).
For C[C@]12CC[C@@H]3c4ccc(OS(=O)(=O)O)cc4CC[C@H]3[C@@H]1CC[C@@H]2NS(=O)(=O)c1ccc(-c2ccccc2)cc1, the growth was 95.8% (inactive).
In the case of Nc1nc(-c2ccc(Cl)cc2)cc(-c2cc3ccccc3oc2=O)n1, the growth is reported as 110% (inactive).
With CN1C(C(=O)Nc2ccccn2)=C(O)c2sc(Cl)cc2S1(=O)=O the growth was 102% (inactive).
With COc1cc(-c2nn(-c3cccc(NC(=O)CN4CCOCC4)c3)cc2-c2cccnc2)ccc1Cl the growth was 84.3% (inactive).
CC1/C=C/C=C/C=C/C=C/C=C/C=C/C=C/C(O[C@@H]2O[C@H](C)[C@H](O)[C@@H](O)[C@@H]2N)CC(O)C(C(=O)O)C(O)CC(=O)CC(O)CC(O)CC(O)CC(=O)CCCC(=O)CC(=O)OC1C(C)CC(C)C(O)CC(=O)c1ccc(N)cc1 (stereo not given in full) was tested, and the growth was -94.3% (active).
In the case of COc1cc2c(cc1OC)C(C(CCCCCC(CCC(C)C)C1NCCc3cc(OC)c(OC)cc31)CCC(C)C)NCC2 (stereo not given), the growth is reported as -100% (active).
NS(=O)(=O)Oc1ccc2c(ccn2C(=O)C23CC4CC(CC(C4)C2)C3)c1 was tested, and the growth was 101% (inactive).
With COc1ccccc1/C=N\N/C(N)=N\N=C\c1ccccc1OC the growth was 56.9% (inactive).
With CC(C)(O)CCl the growth was 110% (inactive).
In the case of CCOC(=O)c1cc(C(=O)c2cc(OC)cc(OC)c2)n2nc(C)ccc12, the growth is reported as 78.7% (inactive).
In the case of O=C(O)c1ccc(-n2cc(CNc3ccc(Cl)cc3)c(-c3ccccc3)n2)cc1, the growth is reported as 92.8% (inactive).
With CCNc1nc(C(F)(F)F)nc2c1sc(=S)n2-c1ccccc1 the growth was 112% (inactive).
In the case of O=C(CCCNC(=O)c1nc(-c2ccccc2)n(-c2ccccc2)n1)NO, the growth is reported as 109% (inactive).
With COc1cc(-c2nc3ccccc3o2)cc(CN2CCCCC2)c1O the growth was 59.5% (inactive).
For CCN(CC)CCCOc1cccc2c1C(=O)c1cccc(OCCCN(CC)CC)c1C2=O, the growth was 61.2% (inactive).
Nc1c(Br)cc(Br)c2c1[nH]c(=O)c1ccccc12 was tested, and the growth was 86.8% (inactive).
In the case of COc1ccc(-c2n[nH]nc2-c2cc(OC)c(OC)c(OC)c2)cc1, the growth is reported as 64.4% (inactive).
COc1ccccc1-n1c(-c2sc(NC(C)=O)nc2C)n[nH]c1=S was tested, and the growth was 117% (inactive).
In the case of S=C(SSC(=S)N(c1ccccc1)c1ccccc1)N(c1ccccc1)c1ccccc1, the growth is reported as 111% (inactive).
In the case of CCOC(=O)c1sc2ncnc(Nc3ccc4c(cnn4C(=O)Nc4ccc(C)c(Cl)c4)c3)c2c1C, the growth is reported as 111% (inactive).
For CCOC(=O)Cn1c(=O)c2sc3ncccc3c2n2nnc(-c3ccccc3)c12, the growth was 104% (inactive).
With NC1=NC(c2ccccc2)C2=C(N1)/C(=C/c1ccccc1)CCC2 (stereo not given) the growth was 102% (inactive).
For C=CCN(CC=C)C(=O)[C@H](CC)[C@@H]1CC[C@@H](C)[C@@H]([C@H](C)[C@@H](O)[C@@H](C)C(=O)[C@H](CC)C2O[C@]3(C=CC(=O)[C@]4(CC[C@@](C)([C@H]5CC[C@](O)(CC)[C@H](C)O5)O4)O3)[C@H](C)C[C@@H]2C)O1 (stereo not given in full), the growth was 19.8% (inactive).
For Cc1cc(C)nc(NS(=O)(=O)c2ccc(Nc3nc4nc(NCc5ccccc5)nc(-c5ccc(O)cc5)c4c(=O)[nH]3)cc2)n1, the growth was 32.7% (inactive).
COc1cc(/C=C/c2cc(/C=C/c3ccc(O)c(OC)c3)[nH]c(=O)n2)ccc1O was tested, and the growth was 50.9% (inactive).
For Clc1nc2ccc(Br)cc2cc1-c1nc2ccccc2[nH]1, the growth was 105% (inactive).
